“And” between values parts separate entries of the source, which are not always exact repeats. Identical values can stand only once. Inconclusive results are not listed. A call without a number means that no potency is given here. The source made the active and inactive calls. Calls follow the shape of the dose curve; as a rule, active = well fitted curve in the direction sought with a large enough effect in the repeat runs; inconclusive = weak or mixed curves; inactive = no such curve, though single readings can be large; an effect the other way counts as inactive or inconclusive.
System: not listed separately
Experiment: qHTS assay to identify small molecule antagonists of the androgen receptor (AR) signaling pathway using the MDA cell line in the presence of 0.5 nM R1881 - cell viability counter screen (AID 1259242); also: nearly all actives have a fitted effect of over 45% in size
Settings: MDA-kb2 viability, CellTiter-Fluor protease fluorescence, 16 h; series mostly up to 92.4 µM
Outline: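 qHTS format. MDA-kb2 (MMTV-luc, AR/GR responsive) + cpd + 0.5 nM R1881 final, 16 hr 37C/0% CO2 → CellTiter-Fluor 30 min → fluorescence intensity.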
Potency is read from the fitted curve at half-maximal effect.

SMILES | Potency
CC(C)(O)C#N | inactive
CS(=O)(=O)NC(=O)c1cc(Oc2ccc(C(F)(F)F)cc2Cl)ccc1[N+](=O)[O-] | inactive
Oc1ccc(Cl)cc1Cc1ccccc1 | inactive
CCC1(c2ccc(N)cc2)CCC(=O)NC1=O (configuration not stated) | inactive
NC(=O)CN1CCCC1=O | inactive
COc1ccc(C=O)cc1OC | inactive
O=C(O)c1nn(Cc2ccc(Cl)cc2Cl)c2ccccc12 | inactive
Brc1ccc(Br)cc1 | inactive
[CH3][Sn]([Cl])([Cl])[Cl] | inactive
O=C1C(Cl)=C(Cl)C(=O)c2ccccc21 | 43.4 µM (active)
N#Cc1nn(-c2c(Cl)cc(C(F)(F)F)cc2Cl)c(N)c1S(=O)C(F)(F)F (configuration not stated) | inactive
O=S(=O)(O)C(F)(F)C(F)(F)C(F)(F)C(F)(F)C(F)(F)C(F)(F)C(F)(F)C(F)(F)F | inactive
CCCCOCC1CO1 (configuration not stated) | inactive
ClCC(Cl)CCl | inactive
O=C1Nc2ccc(Cl)cc2C(c2ccccc2)=NC1O (configuration not stated) | inactive
ClC(Cl)(Cl)Br | inactive
CC1=C(C(=O)Nc2ccccc2)SCCO1 | inactive
Clc1ccccc1-c1nnc(-c2ccccc2Cl)nn1 | inactive
CC1CC(=O)O1 (configuration not stated) | inactive
CCOP(=O)(OCC)OCC | inactive

Target: Androgen receptor (Homo sapiens) (UniProt P10275)
Sequence (P10275 whole entry, looked up): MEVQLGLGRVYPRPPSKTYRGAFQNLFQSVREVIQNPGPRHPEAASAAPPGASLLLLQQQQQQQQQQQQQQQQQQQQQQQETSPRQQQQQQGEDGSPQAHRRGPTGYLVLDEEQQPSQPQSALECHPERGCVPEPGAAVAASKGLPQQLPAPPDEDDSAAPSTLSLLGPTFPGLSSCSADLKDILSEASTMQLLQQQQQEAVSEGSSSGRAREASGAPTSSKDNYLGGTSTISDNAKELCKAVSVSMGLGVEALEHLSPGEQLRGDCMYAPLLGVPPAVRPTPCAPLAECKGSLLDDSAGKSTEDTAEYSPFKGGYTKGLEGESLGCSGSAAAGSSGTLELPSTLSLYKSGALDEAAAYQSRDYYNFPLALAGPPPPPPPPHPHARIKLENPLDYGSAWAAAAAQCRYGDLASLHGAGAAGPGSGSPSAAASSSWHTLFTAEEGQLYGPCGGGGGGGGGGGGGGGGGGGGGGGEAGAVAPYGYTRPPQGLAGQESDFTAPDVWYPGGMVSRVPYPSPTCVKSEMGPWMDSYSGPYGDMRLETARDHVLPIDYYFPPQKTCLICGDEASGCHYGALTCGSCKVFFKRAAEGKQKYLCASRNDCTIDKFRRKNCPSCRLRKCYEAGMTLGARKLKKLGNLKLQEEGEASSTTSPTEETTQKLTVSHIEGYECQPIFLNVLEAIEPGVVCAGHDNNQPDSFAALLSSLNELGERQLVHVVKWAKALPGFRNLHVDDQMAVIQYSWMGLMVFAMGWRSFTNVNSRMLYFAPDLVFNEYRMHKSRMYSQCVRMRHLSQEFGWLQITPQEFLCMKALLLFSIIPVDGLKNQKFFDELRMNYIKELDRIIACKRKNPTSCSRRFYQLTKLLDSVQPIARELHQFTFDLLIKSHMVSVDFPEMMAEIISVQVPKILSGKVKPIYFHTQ
Experiment: qHTS assay to identify small molecule antagonists of the androgen receptor (AR) signaling pathway using the MDA cell line in the presence of 0.5 nM R1881 (AID 1259243); also: nearly all actives have a fitted effect of over 50% in size
Settings: MDA-kb2 MMTV-luciferase, R1881 0.5 nM, 16 h; series mostly up to 92.4 µM
Outline: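 Antagonist mode quantitative HTS in MDA-kb2 MMTV-luciferase cells, agonist R1881 at 0.5 nM final, 16 hr exposure at 37C and 0% CO2, luminescent detection.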

SMILES | Potency
COP(=S)(OC)Oc1ccc(S(=O)(=O)N(C)C)cc1 | inactive
CCC(=O)Nc1ccc(Cl)c(Cl)c1 | 7 µM (active) and 13.7 µM (active)
COC(=O)Nc1nc2ccccc2[nH]1 | inactive
Oc1ccc(Cl)cc1Cc1ccccc1 | 12.2 µM (active) and 4.38 µM (active)
CCC1(c2ccc(N)cc2)CCC(=O)NC1=O (configuration not stated) | inactive
O=C(O)c1nn(Cc2ccc(Cl)cc2Cl)c2ccccc12 | inactive
N#Cc1nn(-c2c(Cl)cc(C(F)(F)F)cc2Cl)c(N)c1S(=O)C(F)(F)F (configuration not stated) | 9.75 µM (active) and 15 µM (active)
CC1=C(C(=O)Nc2ccccc2)SCCO1 | inactive

Target: Estrogen receptor (Homo sapiens) (UniProt P03372)
Sequence (P03372 whole entry, looked up): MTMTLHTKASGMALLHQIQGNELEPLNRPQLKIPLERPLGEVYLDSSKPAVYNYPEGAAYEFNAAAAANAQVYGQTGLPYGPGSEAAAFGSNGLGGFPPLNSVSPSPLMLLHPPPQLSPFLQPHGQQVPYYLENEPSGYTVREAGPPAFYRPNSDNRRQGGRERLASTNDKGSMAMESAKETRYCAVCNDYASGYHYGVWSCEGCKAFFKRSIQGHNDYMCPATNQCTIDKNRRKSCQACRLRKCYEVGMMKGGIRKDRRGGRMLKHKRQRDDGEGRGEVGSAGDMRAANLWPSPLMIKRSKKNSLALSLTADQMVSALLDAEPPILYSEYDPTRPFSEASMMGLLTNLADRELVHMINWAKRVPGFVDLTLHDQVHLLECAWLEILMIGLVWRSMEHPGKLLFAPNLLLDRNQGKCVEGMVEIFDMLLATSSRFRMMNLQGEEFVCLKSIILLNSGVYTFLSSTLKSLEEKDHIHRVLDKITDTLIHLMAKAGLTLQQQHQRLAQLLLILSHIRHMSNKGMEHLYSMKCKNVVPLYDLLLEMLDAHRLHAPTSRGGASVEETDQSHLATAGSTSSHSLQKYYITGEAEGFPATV
Experiment: qHTS assay to identify small molecule antagonists of the estrogen receptor alpha (ER-alpha) signaling pathway using the BG1 cell line in the presence of 0.1 nM 17-beta-estradiol (AID 1259244); also: nearly all actives have a fitted effect of over 50% in size
Settings: VM7Luc4E2 (BG1) ERE-luciferase, antagonist mode, 0.1 nM E2, 22 h; series mostly up to 92.4 µM
Outline: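 Reporter is a stably transfected luciferase under four estrogen responsive elements in VM7Luc4E2 cells expressing native full-length ER-alpha; inhibition of 0.1 nM (final) 17beta-estradiol-driven signal over 22 h is read by luminescence.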

SMILES | Potency
COP(=S)(OC)Oc1ccc(S(=O)(=O)N(C)C)cc1 | inactive
N#Cc1c(Cl)c(Cl)c(Cl)c(C#N)c1Cl | 6.73 µM (active) and 15.4 µM (active)
C[C@]12CC[C@H]3[C@@H](CCC4=CC(=O)CC[C@@H]43)[C@@H]1CC[C@@H]2O | inactive
CC(C)(c1ccccc1)c1ccc(O)c(C(C)(C)c2ccccc2)c1 | 60.6 µM (active)
CC(C)(c1ccccc1)c1ccc(O)cc1 | 61.1 µM (active)
CCOS(=O)(=O)OCC | inactive
CCC1(c2ccc(N)cc2)CCC(=O)NC1=O (configuration not stated) | inactive
COc1ccc(C=O)cc1OC | inactive
O=C(O)c1nn(Cc2ccc(Cl)cc2Cl)c2ccccc12 | inactive
O=C1C(Cl)=C(Cl)C(=O)c2ccccc21 | 12.2 µM (active) and 19.3 µM (active)
N#Cc1nn(-c2c(Cl)cc(C(F)(F)F)cc2Cl)c(N)c1S(=O)C(F)(F)F (configuration not stated) | 6.9 µM (active) and 21.1 µM (active)
CCCCOCC1CO1 (configuration not stated) | inactive
CC1=C(C(=O)Nc2ccccc2)SCCO1 | inactive
Clc1ccccc1-c1nnc(-c2ccccc2Cl)nn1 | inactive
